# Reference: PubChem BioAssay (NCI)
# This is part of a sample that, as a whole, favours compounds with a hit. Of some 83,000 tested, about 20% had one in any assay.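 Growth was measured after 48 h exposure to one concentration of compound in 96-well plates. Values under 10 count as active.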 Calls of active or inactive are those of the source.
# Tested on: HOP-92 NSCLC
# Assay: NCI-60 one-dose screen, 48 h (100 = growth as untreated, 0 = no growth, -100 = all killed)
# Details: 10 µM unless noted
row,Compound,growth
1,O=c1c2ccccc2c2nccn2c2cc(Cl)ccc12,28.8% (inactive)
2,COC(=O)[C@H]1[C@H]2C[C@@H]3c4[nH]c5cc(OC)ccc5c4CCN3C[C@H]2C[C@@H](OC(=O)/C=C/c2cc(OC)c(OC)c(OC)c2)[C@@H]1OC,60.5% (inactive)
3,COc1ccc(-c2c3c(N)nc(-c4ccncc4)nc3nc3c2c(C)nn3-c2ccccc2)cc1,51.4% (inactive)
4,Cc1cc(C)cc(S(=O)(=O)n2ccc(-c3ccc4c(c3)CCC(C)(C)O4)n2)c1,78.1% (inactive)
5,O=C1C(=O)/C(=C/c2ccccc2)CCCCCC/C1=C/c1ccccc1,90.3% (inactive)
6,c1ccc2c(-c3nc4ccccc4[nH]3)cccc2c1,53.3% (inactive)
7,C/C(=C\CCc1ccoc1)CC/C=C(\C)CCCC1COC(=O)C1 (stereo not drawn),88% (inactive)
8,N#CSCC1CC(O)(c2ccccc2)C(c2ccccc2)C(c2ccc(Cl)cc2)O1 (stereo not drawn),-29.6% (active)
9,COc1ccc(NC(=O)[C@@H]2C[C@H]2c2ccccc2)c(C(N)=O)c1,94.6% (inactive)
10,COc1ccc(NS(=O)(=O)N2CCCCC2)cc1,84.6% (inactive)
11,COc1cccc(/C=C2\Cc3ccccc3C2=O)c1,85.7% (inactive)
12,CNCCCn1c2c(c3ccc(F)cc3c1=O)C(=O)c1cc(OC)cnc1-2,-12.4% (active)
13,Cc1ccc(N/N=C(/C(=O)c2ccc(Cl)cc2)c2nc(C)cc(=O)[nH]2)cc1,91% (inactive)
14,CCCCCCCC[Si](OCC)(OCC)OCC,88.8% (inactive)
15,CCC(=O)Nc1cc2c(cc1Cl)-c1ccccc1C2,76.9% (inactive)
16,COc1ccc2c(c1)c(CC(=O)[Se]C)c(C)n2C(=O)c1ccc(Cl)cc1,-6.92% (active)
17,O=C(Nc1cccc(-n2cc(-c3ccncc3)c(-c3cc(O)cc(Cl)c3)n2)c1)Nc1ccc(Cl)c(Cl)c1,-30.5% (active)
18,CC(=O)c1ccc(NS(=O)(=O)c2ccc([N+](=O)[O-])cc2)cc1,83.4% (inactive)
19,O=C(C(=O)c1cc(Br)ccc1O)c1cc(Br)ccc1O,25.4% (inactive)
20,O=C1NC(=O)/C(=C\c2ccco2)S1,87% (inactive)

row,Compound,growth
1,C/C(=C\CCc1ccoc1)CC/C=C(\C)CCCNc1ccc(F)cc1,96.3% (inactive)
2,COc1cc(C(=O)c2cc3c(cc2C)OCO3)cc(OC)c1OC,37.4% (inactive)
3,CCOc1cc(/C=C/C(=O)CC(=O)/C=C/c2ccc(OC(=O)CNCCN(CC)CC)c(OCC)c2)ccc1OC(=O)CNCCN(CC)CC,-3.28% (active)
4,Cc1nn2c(/C=C3/C(=O)Nc4cc(Cl)ccc43)c(-c3ccccc3)nc2s1,-27.8% (active)
5,O=C(c1ccccc1)C(CN1CCCCC1)c1ccccc1 (stereo not drawn),-12.2% (active)
6,Cc1nn(-c2ccccc2)cc1/C=C1\SC(N2CCCCC2)=NC1=O,76.7% (inactive)
7,CN(C)c1ncnc2c1ncn2C1CCCCO1 (stereo not drawn),71% (inactive)
8,CCOc1cc(/C=C/C(=O)C(C(=O)/C=C/c2ccc(OC(=O)CNc3nnc(C)s3)c(OCC)c2)C(=O)CNc2nnc(C)s2)ccc1OC(=O)CNc1nnc(C)s1,-25.6% (active)
9,N#Cc1c(-c2ccccc2)cc(-c2ccccc2)n(CCCCCCC(=O)O)c1=O,125% (inactive)
10,COc1ccc(C2=NN(C=O)C(c3cccc(Nc4ccnc5cc(Cl)ccc45)c3)C2)cc1 (stereo not drawn),36.9% (inactive)
11,COc1cc(/C=C/c2cc(/C=C/c3ccc(O)c(OC)c3)n(C(=O)Cc3ccccc3)n2)ccc1O,-0.112% (active)
12,O=C1c2cccc3c([N+](=O)[O-])ccc(c23)C(=O)N1CCCCl,-82.5% [100 µM] (active)
13,CCOC(=O)/C(=C/CC/C(C)=C/CC/C(C)=C/CCc1ccoc1)CC(=O)N1CCCCC1,-11.2% (active)
14,Clc1ccc2nc(CI)c(CI)nc2c1,19.3% (inactive)
15,CNNc1ncnc2c1cnn2-c1ccc(S(N)(=O)=O)cc1,41.5% (inactive)
16,Nc1nc2c(c(=O)[nH]1)C1(C(=O)Nc3ccccc31)c1c(nc(N)[nH]c1=O)N2,96.2% (inactive)
17,Cc1[nH]cnc1/C=C1\SC(N2CCCCC2)=NC1=O,100% (inactive)
18,COc1cccc(-c2nc3cc(NC(=O)c4ccc(Cl)c(C#N)c4)ccc3o2)c1,26.5% (inactive)
19,N#Cc1ccc(-c2csc(Nc3ccc4nc5n(c(=O)c4c3)CCC5)n2)cc1,169% (inactive)

# Tested on: A549/ATCC NSCLC
# Assay: as above
# Details: 10 µM unless noted
row,Compound,growth
1,O=c1c2ccccc2c2nccn2c2cc(Cl)ccc12,71.7% (inactive)
2,COC(=O)[C@H]1[C@H]2C[C@@H]3c4[nH]c5cc(OC)ccc5c4CCN3C[C@H]2C[C@@H](OC(=O)/C=C/c2cc(OC)c(OC)c(OC)c2)[C@@H]1OC,74.2% (inactive)
3,COc1ccc(-c2c3c(N)nc(-c4ccncc4)nc3nc3c2c(C)nn3-c2ccccc2)cc1,30.8% (inactive)
4,Cc1cc(C)cc(S(=O)(=O)n2ccc(-c3ccc4c(c3)CCC(C)(C)O4)n2)c1,80.8% (inactive)
5,O=C1C(=O)/C(=C/c2ccccc2)CCCCCC/C1=C/c1ccccc1,86.1% (inactive)
6,c1ccc2c(-c3nc4ccccc4[nH]3)cccc2c1,38.6% (inactive)
7,C/C(=C\CCc1ccoc1)CC/C=C(\C)CCCC1COC(=O)C1 (stereo not drawn),97% (inactive)
8,N#CSCC1CC(O)(c2ccccc2)C(c2ccccc2)C(c2ccc(Cl)cc2)O1 (stereo not drawn),-53.7% (active)
9,COc1ccc(NC(=O)[C@@H]2C[C@H]2c2ccccc2)c(C(N)=O)c1,97.5% (inactive)
10,COc1ccc(NS(=O)(=O)N2CCCCC2)cc1,108% (inactive)
11,COc1cccc(/C=C2\Cc3ccccc3C2=O)c1,87% (inactive)
12,CNCCCn1c2c(c3ccc(F)cc3c1=O)C(=O)c1cc(OC)cnc1-2,-71.2% (active)
13,Cc1ccc(N/N=C(/C(=O)c2ccc(Cl)cc2)c2nc(C)cc(=O)[nH]2)cc1,100% (inactive)
14,CCCCCCCC[Si](OCC)(OCC)OCC,102% (inactive)
15,CCC(=O)Nc1cc2c(cc1Cl)-c1ccccc1C2,94.2% (inactive)
16,COc1ccc2c(c1)c(CC(=O)[Se]C)c(C)n2C(=O)c1ccc(Cl)cc1,7.25% (active)
17,O=C(Nc1cccc(-n2cc(-c3ccncc3)c(-c3cc(O)cc(Cl)c3)n2)c1)Nc1ccc(Cl)c(Cl)c1,3.96% (active)
18,CC(=O)c1ccc(NS(=O)(=O)c2ccc([N+](=O)[O-])cc2)cc1,95.5% (inactive)
19,O=C(C(=O)c1cc(Br)ccc1O)c1cc(Br)ccc1O,50.7% (inactive)
20,O=C1NC(=O)/C(=C\c2ccco2)S1,108% (inactive)

row,Compound,growth
1,C/C(=C\CCc1ccoc1)CC/C=C(\C)CCCNc1ccc(F)cc1,80.4% (inactive)
2,COc1cc(C(=O)c2cc3c(cc2C)OCO3)cc(OC)c1OC,17.8% (inactive)
3,CCOc1cc(/C=C/C(=O)CC(=O)/C=C/c2ccc(OC(=O)CNCCN(CC)CC)c(OCC)c2)ccc1OC(=O)CNCCN(CC)CC,12.4% (inactive)
4,Cc1nn2c(/C=C3/C(=O)Nc4cc(Cl)ccc43)c(-c3ccccc3)nc2s1,-28.7% (active)
5,O=C(c1ccccc1)C(CN1CCCCC1)c1ccccc1 (stereo not drawn),79.9% (inactive)
6,Cc1nn(-c2ccccc2)cc1/C=C1\SC(N2CCCCC2)=NC1=O,90.1% (inactive)
7,CN(C)c1ncnc2c1ncn2C1CCCCO1 (stereo not drawn),104% (inactive)
8,CCOc1cc(/C=C/C(=O)C(C(=O)/C=C/c2ccc(OC(=O)CNc3nnc(C)s3)c(OCC)c2)C(=O)CNc2nnc(C)s2)ccc1OC(=O)CNc1nnc(C)s1,8.11% (active)
9,N#Cc1c(-c2ccccc2)cc(-c2ccccc2)n(CCCCCCC(=O)O)c1=O,102% (inactive)
10,COc1ccc(C2=NN(C=O)C(c3cccc(Nc4ccnc5cc(Cl)ccc45)c3)C2)cc1 (stereo not drawn),30.2% (inactive)
11,COc1cc(/C=C/c2cc(/C=C/c3ccc(O)c(OC)c3)n(C(=O)Cc3ccccc3)n2)ccc1O,4.22% (active)
12,O=C1c2cccc3c([N+](=O)[O-])ccc(c23)C(=O)N1CCCCl,-73.7% [100 µM] (active)
13,CCOC(=O)/C(=C/CC/C(C)=C/CC/C(C)=C/CCc1ccoc1)CC(=O)N1CCCCC1,5.91% (active)
14,Clc1ccc2nc(CI)c(CI)nc2c1,96.1% (inactive)
15,CNNc1ncnc2c1cnn2-c1ccc(S(N)(=O)=O)cc1,92.9% (inactive)
16,Nc1nc2c(c(=O)[nH]1)C1(C(=O)Nc3ccccc31)c1c(nc(N)[nH]c1=O)N2,112% (inactive)
17,Cc1[nH]cnc1/C=C1\SC(N2CCCCC2)=NC1=O,96.8% (inactive)
18,COc1cccc(-c2nc3cc(NC(=O)c4ccc(Cl)c(C#N)c4)ccc3o2)c1,-26.7% (active)
19,N#Cc1ccc(-c2csc(Nc3ccc4nc5n(c(=O)c4c3)CCC5)n2)cc1,101% (inactive)
